# Reference: PubChem BioAssay (NCATS)
# Results filed as inconclusive are left out. A call without a number means that no potency is given here. Unmarked numbers belong to inactive results. Activity calls are given as the source filed them. Calls come from the whole dose curve; as a rule, active = well fitted curve in the direction sought with a large enough effect; inconclusive = small, poorly fitted or top-dose-only effect, or another doubt; inactive = no such curve, though single readings can be large; an effect the other way counts as inactive or inconclusive. Peptide text beside a SMILES is read from it.
# How the values were obtained:
# [1] = biological target: Cellular tumor antigen p53 (Homo sapiens) (UniProt P04637); assay: Primary qHTS for small molecule compounds that upregulate eGFP-tagged delta133p53alpha (in N-terminal) cells. (AID 2060322); conditions: NCI-H358 eGFP-delta133p53alpha fluorescence, 24 h; activation: hits give high values; note: nearly all actives have a fitted effect of over 75% in size; note: potency is the fitted concentration of half-maximal effect;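 for activation: cells pre-induced with doxycycline then dosed without doxycycline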
# In short: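 NCI-H358 cells pre-induced 24 h with 10 ng/ml doxycycline for eGFP-delta133p53alpha, plated dox-free and exposed 24 h at 37C to titrated compounds. Fixed, Hoechst-stained; gated GFP peak intensity by laser scanning cytometry, normalized to DMSO (0%) and 57.5 uM 5-azacytidine (100%).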
# [2] = biological target: Aldehyde dehydrogenase, mitochondrial (Homo sapiens) (UniProt P05091); assay: qHTS for Inhibitors of the Aldehyde Dehydrogenase Family (ALDH2) Primary screen (AID 2061308); conditions: ALDH2 enzyme inhibition qHTS, 1536-well; series mostly up to 56 µM; note: nearly all actives have a fitted effect of over 55% in size
# [3] = biological target: Retinaldehyde dehydrogenase 3 (Homo sapiens) (UniProt P47895); assay: qHTS for Inhibitors of the Aldehyde Dehydrogenase Family (ALDH1A3) Primary screen (AID 2061315); conditions: ALDH inhibition qHTS; series mostly up to 56 µM
# Chain of Cellular tumor antigen p53 (Homo sapiens) (P04637 whole entry, looked up): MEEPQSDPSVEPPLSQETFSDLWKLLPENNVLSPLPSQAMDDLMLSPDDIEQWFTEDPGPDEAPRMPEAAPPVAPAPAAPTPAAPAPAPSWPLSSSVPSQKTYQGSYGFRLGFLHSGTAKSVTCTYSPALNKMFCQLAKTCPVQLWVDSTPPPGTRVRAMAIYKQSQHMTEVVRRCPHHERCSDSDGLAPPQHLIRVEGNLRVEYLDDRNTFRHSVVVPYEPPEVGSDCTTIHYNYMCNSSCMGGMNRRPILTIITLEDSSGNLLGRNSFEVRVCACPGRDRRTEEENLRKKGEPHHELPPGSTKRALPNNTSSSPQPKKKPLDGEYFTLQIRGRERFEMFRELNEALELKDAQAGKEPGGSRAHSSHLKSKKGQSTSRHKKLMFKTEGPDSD
SMILES,activation [1] [%],Potency [2],Potency [3],Potency [1],"activity change, negative = inhibition [2]","activity change, negative = inhibition [3]"
C=C1C(O[C@@H]2O[C@H](CO)[C@@H](O)[C@H](O)[C@@H]2O)CC2C(C)(C)C(O)CCC2(C)C1CC/C(C)=C\CO (stereo partly drawn),6.11,inactive,inactive,,,
C=C1C(=O)O[C@H]2C3=C(C)CCC[C@]3(C)C(=O)C[C@@H]12,,inactive,inactive,15.1 µM (active),,
CC(C)c1ccc(CO)cc1O[C@@H]1O[C@H](CO)[C@@H](O)[C@H](O)[C@H]1O,-11.5,inactive,inactive,,,
O=C(COc1cccc2c(=O)[nH]ccc12)c1ccccc1,-14.5,inactive,inactive,,,
C/C(=C\C=C\C(C)C1CCC2(C)C3CCC4C(C)(C)C(=O)CCC45CC35CCC12C)C(=O)O (stereo not drawn),5.36,inactive,inactive,,,
OC[C@H]1O[C@@H](OC(CCCCc2ccc(O)cc2)CCc2ccc(O)cc2)[C@H](O[C@@H]2OC[C@](O)(CO)[C@H]2O)[C@@H](O)[C@@H]1O (stereo partly drawn),-24.4,inactive,inactive,,,
C=C1C(=O)O[C@@H]2C[C@@H](C)[C@]34C[C@]5(C(=O)O[C@H]6CC(C)=C([C@H](C)CCCO)[C@H](OC(=O)C(C)CC)[C@H]65)[C@@H](C(C)=C3C[C@@H]12)[C@H]4OC(C)=O (stereo partly drawn),,inactive,inactive,6.3 µM (active),,
C[C@@H]1O[C@@H](O[C@H]2[C@H](O[C@H]3[C@H](O[C@H]4CC[C@@]5(C)C(CC[C@]6(C)C5CC=C5[C@@H]7CC(C)(C)C[C@@H](O)[C@]7(C)CC[C@]56C)[C@@]4(C)CO)O[C@H](C(=O)O)[C@@H](O)[C@@H]3O)O[C@H](CO)[C@H](O)[C@@H]2O)[C@H](O)[C@H](O)[C@H]1O (stereo partly drawn),-9.92,inactive,inactive,,,
CC(C)=CCC(O)[C@](C)(O)C1[C@H](O)C[C@@]2(C)C3CC=C4C(C[C@H](O)[C@@H](O[C@@H]5O[C@H](CO)[C@@H](O)[C@H](O)[C@H]5O)C4(C)C)[C@]3(C)C(=O)C[C@]12C (stereo partly drawn),10.7,inactive,inactive,,,
CC(=O)N[C@@H](C(=O)O[C@H]1CCC(C)(C)[C@@H]2CCC3=C(COC3=O)[C@@]12C)C(C)C,-12.2,inactive,inactive,,,
CC1(C)CC[C@]2(C(=O)O[C@@H]3O[C@H](CO)[C@@H](O)[C@H](O)[C@H]3O)CC[C@]3(C)C(=CCC4[C@@]5(C)CC[C@H](O[C@@H]6O[C@H](C(=O)O)[C@@H](O)[C@H](O[C@@H]7O[C@H](CO)[C@H](O)[C@H](O)[C@H]7O)[C@H]6O)C(C)(C)C5CC[C@]43C)C2C1 (stereo partly drawn),-9.92,inactive,inactive,,,
OC[C@H]1O[C@@H](OC[C@H]2O[C@@H](OCc3ccccc3)[C@H](O)[C@@H](O)[C@@H]2O)[C@H](O)[C@@H](O)[C@@H]1O,-3.82,inactive,inactive,,,
c1nc(NC2CCCCCC2)c2cc(CNC[C@H]3CCCO3)sc2n1,-0.893,inactive,inactive,,,
COc1ccc(-c2ccccc2)cc1NS(=O)(=O)c1cc(Cl)cc(Cl)c1O,-8.33,inactive,inactive,,,
COc1ccc(/C=C/C(=O)O[C@@H]2[C@@H](OC(C)=O)[C@@H](OC(C)=O)[C@H](O[C@H]3[C@@H]4C=CO[C@@H](O[C@@H]5O[C@H](CO)[C@@H](O)[C@H](O)[C@H]5O)[C@@H]4[C@@]4(CO)O[C@@H]34)O[C@H]2C)cc1,5.34,inactive,inactive,,,
OC[C@H]1O[C@@H](O[C@H]2[C@H](OCc3ccccc3)O[C@H](CO[C@@H]3OC[C@@H](O)[C@H](O)[C@H]3O)[C@@H](O)[C@@H]2O)[C@H](O)[C@@H](O)[C@@H]1O,-15.2,inactive,inactive,,,
C[C@]12C=CC(=O)C=C1CC[C@@H]1[C@@H]2[C@@H](O)C[C@@]2(C)[C@H]1CC[C@]2(O)C(=O)COC(=O)CCC(=O)O,13,inactive,inactive,,,
C=C1C(=O)OC2CC(C)=C(C(C)CCCO[C@@H]3O[C@H](CO)[C@@H](O)[C@H](O)[C@H]3O)C(O)C12 (stereo partly drawn),-18.3,inactive,inactive,,,
C=C1C(=O)O[C@@H]2C[C@H](C)C3=CC(=O)[C@H](O)[C@@]3(C)C[C@H]12,,inactive,inactive,30.1 µM (active),,
COc1cc(/C=C/C(=O)OC2CC(C)=C(C(=O)O)/C2=C/CO[C@@H]2O[C@H](CO)[C@@H](O)[C@H](O)[C@H]2O)ccc1O (stereo partly drawn),-8.93,inactive,inactive,,,
COc1cc(C)c(C(=O)Oc2cc(C)c(C(=O)Oc3cc(C)c(C(=O)NC(C)C(=O)O)c(O)c3)c(O[C@@H]3O[C@H](CO)[C@@H](O)[C@H](O)[C@H]3OC(C)=O)c2)c(OC)c1 (stereo partly drawn),-7.63,inactive,inactive,,,
CC1CC2(O)OC(=O)C3=C2C(CCC3)[C@@]12C[C@@H](c1ccoc1)OC2=O (stereo partly drawn),-12.2,inactive,inactive,,,
C/C=C(/C)C(=O)OC1C2OC2C2(CO2)C2C3OC(=O)C(C)C3CCC12C (stereo not drawn),18.3,inactive,inactive,,,

SMILES,activation [1] [%],Potency [2],Potency [3],Potency [1],"activity change, negative = inhibition [2]","activity change, negative = inhibition [3]"
CC[N+]1(CC)CCC(=C(c2ccccc2)c2ccccc2)C1C (stereo not drawn),-5.67,inactive,inactive,,,
C=C[C@](C)(O)CC[C@H]1C(C)=CC(=O)[C@H]2C(C)(C)CCC[C@]12C,3.57,inactive,inactive,,,
C[C@H]1CC[C@@H]2N(C1)C[C@@H]1[C@H]([C@@H](O)[C@H](O)[C@]3(O)[C@H]1C[C@@]14OC5(O)[C@@H](C[C@@H](O)[C@@H]31)[C@]4(C)CC[C@@H]5O)[C@]2(C)O,0,inactive,inactive,,,
COc1ccc(C2OCC3C(c4cc(OC)c5c(c4)OCO5)OCC23)cc1OC (stereo not drawn),-8.4,inactive,inactive,,,
C=C1C(=O)OC2C1C(O)CC1(C)C(O)CCC(C=O)C21 (stereo not drawn),13.4,inactive,inactive,,,
Cc1noc(=O)c2ccc(NC(=O)C(O)(CC(C)(C)c3cccc4c3OCC4)C(F)(F)F)cc12 (stereo not drawn),19.7,inactive,inactive,,,
COc1cc(C(C)=O)ccc1O[C@@H]1O[C@H](CO[C@@H]2O[C@@H](C)[C@H](O)[C@@H](O)[C@H]2O)[C@@H](O)[C@H](O)[C@H]1O,-13,inactive,inactive,,,
C=C1C(=O)OC2CC(C)C(CCC(C)=O)=CCC12 (stereo not drawn),,inactive,inactive,16.9 µM (active),,
CC1CC(=O)C2=C(O1)OC1(C)CCC3C(C)(C)C4OC4C(=O)C3(C)C1C2 (stereo not drawn),16.1,inactive,inactive,,,
COC1CC(=O)C23C(=O)NC(CC(C)C)C2C(C)C(C)=CC3/C=C(\C)CCCC1O (stereo not drawn),16.8,inactive,inactive,,,
C=C(C(=O)O)C1CC(O)C2(C)CCCC(=C)C2C1 (stereo not drawn),3.82,inactive,inactive,,,
COC(=O)C1(C)CCC2(C(=O)O)CCC3(C)C(=CCC4C5(C)CC(O)C(OC6OCC(O)C(O)C6O)C(C)(CO)C5CCC43C)C2C1 (stereo not drawn),-6.11,inactive,inactive,,,
CSCC[C@H](NC(=O)[C@H](CO)NC(=O)[C@H](CCC(=O)O)NC(C)=O)C(=O)N[C@H](C=O)CC(=O)O (Ac-ESMD-aldehyde),12.3,,,,-17.2% [at 11.2 µM],-13.4% [at 11.2 µM]
C=C1CC2C3(C)C(O)CC(=O)C(C)(C)C3C(O)C(OC(C)=O)C2(C)C2C(=O)OC(C)(C(=O)OC)C(=O)C12C (stereo not drawn),27.5,inactive,inactive,,,
CC(C)=CCC(O)/C(C)=C/CO[C@@H]1O[C@H](CO)[C@@H](O)[C@H](O)[C@H]1O (stereo partly drawn),-15.2,inactive,inactive,,,
C[C@@H]1O[C@@H](O[C@H]2[C@H](O[C@H]3[C@H](O[C@H]4CC[C@@]5(C)C(CC[C@]6(C)C5CC=C5[C@@H]7CC(C)(C)C[C@@H](O)[C@]7(C)CC[C@]56C)[C@@]4(C)CO)O[C@H](C(=O)O)[C@@H](O)[C@@H]3O)O[C@H](C(=O)O)[C@H](O)[C@@H]2O)[C@H](O)[C@H](O)[C@H]1O (stereo partly drawn),6.87,inactive,inactive,,,
COC1=CC(=O)CC(C)C12Oc1cc(OC)cc(O)c1C2=O (stereo not drawn),16.8,inactive,inactive,,,
C=C1CCC2(OC1)OC1CC3C4CC=C5CC(O)CC(O[C@@H]6OC[C@H](OC(=O)C(O)C(C)CC)[C@H](O)[C@H]6O[C@@H]6O[C@@H](C)[C@H](O)[C@@H](O)[C@H]6O)C5(C)C4CCC3(C)C1C2C (stereo partly drawn),11.6,inactive,inactive,,,
CC1(C)NC2N(C1=O)c1ccccc1C2(O)CC(C(=O)O)n1cnc2ccccc2c1=O (stereo not drawn),-9.16,inactive,inactive,,,
C=C[C@](C)(CC/C=C(\C)C(=O)O)O[C@@H]1OC[C@H](O)[C@H](O)[C@H]1O,7.14,inactive,inactive,,,
CC1CCC2(C(=O)OC3OC(CO)C(O)C(O)C3O)CCC3(C(=O)O)C(=CCC4C5(C)CCC(OC6OC(C)C(O)C(O)C6O)C(C)(C)C5CCC43C)C2C1C (stereo not drawn),-10.7,inactive,inactive,,,
CCCCC(=O)N(Cc1ccc(-c2ccccc2-c2nn[nH]n2)cc1)C(C(=O)O)C(C)C (stereo not drawn),0,inactive,inactive,,,
CC1(C)CC[C@]2(C(=O)O[C@@H]3O[C@H](CO[C@@H]4O[C@H](CO)[C@@H](O)[C@H](O)[C@H]4O[C@@H]4O[C@H](CO)[C@@H](O)[C@H](O)[C@H]4O)[C@@H](O)[C@H](O[C@@H]4O[C@H](CO)[C@@H](O)[C@H](O)[C@H]4O)[C@H]3O)CC[C@]3(C)C(=CCC4[C@@]5(C)CC[C@@H](O)[C@@](C)(C(=O)O[C@@H]6O[C@H](CO)[C@@H](O)[C@H](O)[C@H]6O)C5CC[C@]43C)[C@@H]2C1 (stereo partly drawn),-7.63,,,,5.56% [at 11.2 µM],9.33% [at 11.2 µM]
